From PubChem BioAssay
“And” between values parts separate entries of the source, which are not always exact repeats. Equal entries are not always repeated. The source made the active and inactive calls. Unless noted, no rule for the calls is given here.

What was measured:
[1] = system: Wnt5a (protein binding on small-molecule microarray); assay: Wnt5a binders on small-molecule microarray, primary screen, biophysical, 635/667 nm fluorescence (AID 1142); conditions: 635 nm fluorescence, higher = more signal;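 also: fluorescence read at 667 nm with signal to noise per printed feature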
[2] = cell viability in Huh7 cells, primary screen, cytotoxicity control for HCV replication inhibitor project, CellTiter-Glo luminescence, basal, 48 h (AID 1143); conditions: Huh7 HCV replicon, higher = more signal, called active from +8 up or from −8 down;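 also: Huh7 hepatoma cells carrying a hepatitis C replication reporter with no stimulus; test concentration not given here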
[3] = P. aeruginosa biofilm formation inhibitors, primary screen, PAO1 strain, BacTiter-Glo luminescence, LB-PBS (AID 1144); conditions: 12 h, higher = more signal
[4] = CREB reporter modulators without forskolin, primary screen, cell-based, PC12, CRE-LacZ reporter, unstimulated (AID 1145); conditions: no forskolin, luminescence, 4.5 h, higher = more signal, called active from +8 up or from −8 down
[5] = CREB reporter modulators under forskolin, primary screen, cell-based, PC12, CRE-LacZ reporter, forskolin-stimulated (AID 1146); conditions: luminescence, 4.5 h, higher = more signal, called active from +8 up or from −8 down;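 also: PC12 cells with 6xCRE LacZ reporter stimulated by forskolin 10 µM; beta-galactosidase reporter signal reflecting CREB driven transcription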
[6] = molecular target: Streptavidin (Streptomyces avidinii) (UniProt P22629); assay: streptavidin binders on small-molecule microarray, primary screen, artefact control for SMM compound annotation, biophysical, 635/667 nm fluorescence (AID 1147); conditions: streptavidin binding, higher = more signal;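 also: signal reflects streptavidin binding to arrayed compounds as a control protein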
Streptavidin (Streptomyces avidinii), sequence (P22629 whole entry, looked up): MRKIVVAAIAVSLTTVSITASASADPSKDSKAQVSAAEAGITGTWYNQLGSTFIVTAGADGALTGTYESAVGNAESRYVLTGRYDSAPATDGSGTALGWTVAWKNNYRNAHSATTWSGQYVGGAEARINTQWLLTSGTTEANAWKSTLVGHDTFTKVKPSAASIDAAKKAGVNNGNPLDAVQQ

[7] = small-molecule binders of probe aInhba, primary screen, biochemical, small-molecule microarray, 635/667 nm fluorescence (AID 1148); conditions: higher = more signal;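 also: score merges 667nm spot fluorescence with signal-to-noise for antibody binding to printed compounds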
Torsin-1A (Homo sapiens) [8] = molecular target: Torsin-1A (Homo sapiens) (UniProt O14656); assay: torsin A binders from cell lysate, primary screen, small-molecule microarray, wild-type, 635/667 nm (AID 1149); conditions: COS7 hTOR1A-WT lysate, 635 nm fluorescence, higher = more signal
Torsin-1A (Homo sapiens), sequence (O14656 whole entry, looked up): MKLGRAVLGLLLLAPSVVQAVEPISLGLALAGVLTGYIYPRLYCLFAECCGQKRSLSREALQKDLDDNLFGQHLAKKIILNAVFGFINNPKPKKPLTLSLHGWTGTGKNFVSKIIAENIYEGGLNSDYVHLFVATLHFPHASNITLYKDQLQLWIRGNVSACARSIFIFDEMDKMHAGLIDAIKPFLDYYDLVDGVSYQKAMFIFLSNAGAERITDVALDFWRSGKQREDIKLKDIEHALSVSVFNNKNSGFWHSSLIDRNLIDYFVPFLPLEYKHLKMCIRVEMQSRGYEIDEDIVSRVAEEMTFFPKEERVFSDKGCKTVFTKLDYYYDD

Torsin-1A (Homo sapiens) [9] = molecular target: Torsin-1A (Homo sapiens) (UniProt O14656); assay: small-molecule binders of mutant TOR1A in lysate, primary screen, cell lysate, small-molecule microarray, COS7 lysate, 635/667 nm fluorescence (AID 1150); conditions: COS7 hTOR1A mutant lysate, 635 nm fluorescence, higher = more signal;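 also: score pools 667 nm emission and signal to noise measuring lysate protein binding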
[10] = system: Sonic hedgehog protein (Shh); assay: small-molecule binders of Shh protein, primary screen, biochemical, small-molecule microarray, 635/667 nm fluorescence (AID 1151); conditions: small-molecule microarray binding, 635 nm fluorescence; higher = more signal;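 also: Shh protein binding to compounds spotted on small-molecule microarray slides; score combines spot fluorescence intensity with signal-to-noise across triplicate slides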
[11] = E. coli DRC41 culture turbidity changes, primary screen, E. coli filamentation inducer project, strain DRC41, OD650, 48 h (AID 1152);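 also: E. coli MC1000 strain DRC41 lacking acrAB efflux pump and sulA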; conditions: E. coli DRC41 (acrAB sulA), higher = more signal, called active from +8 up or from −8 down
[12] = small-molecule binders of probe aLefty1, primary screen, biochemical, small-molecule microarray, 635/667 nm fluorescence (AID 1153); conditions: higher = more signal;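 also: score merges spot fluorescence with signal-to-noise ratio from the scanned slide images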
[13] = PSAC antagonists in infected red cells, primary screen, cell-based, P. falciparum Indochina, OD700, 1 h (AID 1154); conditions: P. falciparum Indochina infected RBC osmotic lysis, higher = more signal, called active from +8 up or from −8 down
[14] = PSAC antagonists in infected red cells, primary screen, cell-based, P. falciparum Indochina, OD700, 2 h (AID 1155);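 also: lysis reports solute entry through the parasite surface anion channel PSAC; channel blockers reduce lysis of infected cells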; conditions: P. falciparum Indochina infected erythrocytes, osmotic lysis OD700; higher = more signal, called active from +8 up or from −8 down
[15] = osmotic lysis modulators in infected erythrocytes, primary screen, PSAC antagonist project, cell-based, P. falciparum Indochina, OD700, 3 h (AID 1156); conditions: higher = more signal, called active from +8 up or from −8 down
[16] = PSAC antagonists in infected red cells, primary screen, cell-based, P. falciparum Indochina, OD700, 18 h (AID 1157); conditions: P. falciparum Indochina infected erythrocytes, osmotic lysis OD700, 18 h; higher = more signal, called active from +8 up or from −8 down
[17] = modulators of S6 phosphorylation in cells, primary screen, cell-based, A549, cytoblot, luminescence, serum-stimulated (AID 1158); conditions: A549 phospho-S6 cytoblot, 5 h, higher = more signal;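 also: serum-stimulated A549 lung adenocarcinoma cells; signal is phosphorylated S6 detected by cytoblot immunostaining with HRP secondary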
[18] = molecular target: NADPH oxidase 2 (Homo sapiens) (UniProt P04839); assay: NOX2-dependent H2O2 signal modulators, primary screen, NOX inhibitor project, cell-based, HEK293-NOX2, PMA-stimulated, Amplex Red fluorescence (AID 1159); conditions: 45 min, higher = more signal, called active from +8 up or from −8 down; also: test concentration not given here
NADPH oxidase 2 (Homo sapiens), sequence (P04839 whole entry, looked up): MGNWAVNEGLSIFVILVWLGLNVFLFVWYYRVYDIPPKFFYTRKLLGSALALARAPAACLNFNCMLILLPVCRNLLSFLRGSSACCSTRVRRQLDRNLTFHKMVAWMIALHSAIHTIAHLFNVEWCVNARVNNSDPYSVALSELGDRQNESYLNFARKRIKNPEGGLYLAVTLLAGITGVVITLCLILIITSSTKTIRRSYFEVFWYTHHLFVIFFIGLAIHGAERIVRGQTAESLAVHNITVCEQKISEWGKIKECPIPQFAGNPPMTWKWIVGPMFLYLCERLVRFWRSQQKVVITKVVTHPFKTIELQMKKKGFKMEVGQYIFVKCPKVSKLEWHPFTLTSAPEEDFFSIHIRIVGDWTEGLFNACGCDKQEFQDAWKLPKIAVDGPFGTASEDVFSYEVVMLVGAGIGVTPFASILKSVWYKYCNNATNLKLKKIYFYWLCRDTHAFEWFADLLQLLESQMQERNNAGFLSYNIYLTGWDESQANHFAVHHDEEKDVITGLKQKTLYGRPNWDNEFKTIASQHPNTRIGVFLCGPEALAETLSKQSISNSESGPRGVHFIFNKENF

[19] = molecular target: NADPH oxidase 4 (Homo sapiens) (UniProt Q9NPH5); assay: NOX4-dependent H2O2 signal modulators, primary screen, NOX inhibitor project, cell-based, HEK293-NOX4, tetracycline-induced, Amplex Red fluorescence (AID 1160); conditions: 45 min, higher = more signal, called active from +8 up or from −8 down
NADPH oxidase 4 (Homo sapiens), sequence (Q9NPH5 whole entry, looked up): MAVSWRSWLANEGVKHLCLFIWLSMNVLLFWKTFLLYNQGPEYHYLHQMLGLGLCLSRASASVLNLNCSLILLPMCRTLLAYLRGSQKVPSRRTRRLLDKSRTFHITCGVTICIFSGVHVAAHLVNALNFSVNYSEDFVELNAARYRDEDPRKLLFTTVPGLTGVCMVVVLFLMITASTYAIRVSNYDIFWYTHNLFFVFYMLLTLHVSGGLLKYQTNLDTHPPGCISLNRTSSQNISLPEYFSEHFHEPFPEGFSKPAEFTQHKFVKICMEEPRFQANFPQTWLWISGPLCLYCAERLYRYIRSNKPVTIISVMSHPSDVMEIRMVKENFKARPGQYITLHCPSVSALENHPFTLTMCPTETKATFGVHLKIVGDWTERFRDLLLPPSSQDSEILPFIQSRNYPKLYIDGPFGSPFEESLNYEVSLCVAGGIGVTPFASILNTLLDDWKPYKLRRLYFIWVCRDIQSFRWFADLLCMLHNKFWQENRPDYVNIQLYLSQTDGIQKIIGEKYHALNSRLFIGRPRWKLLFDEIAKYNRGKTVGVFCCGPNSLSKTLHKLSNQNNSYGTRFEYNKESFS

[20] = molecular target: NADPH oxidase 5 (Homo sapiens) (UniProt Q96PH1); assay: NOX5-dependent H2O2 signal modulators, primary screen, NOX inhibitor project, cell-based, HEK293-NOX5, Amplex Red fluorescence (AID 1161); conditions: HEK293-NOX5, ionomycin, 45 min, higher = more signal
NADPH oxidase 5 (Homo sapiens), sequence (Q96PH1 whole entry, looked up): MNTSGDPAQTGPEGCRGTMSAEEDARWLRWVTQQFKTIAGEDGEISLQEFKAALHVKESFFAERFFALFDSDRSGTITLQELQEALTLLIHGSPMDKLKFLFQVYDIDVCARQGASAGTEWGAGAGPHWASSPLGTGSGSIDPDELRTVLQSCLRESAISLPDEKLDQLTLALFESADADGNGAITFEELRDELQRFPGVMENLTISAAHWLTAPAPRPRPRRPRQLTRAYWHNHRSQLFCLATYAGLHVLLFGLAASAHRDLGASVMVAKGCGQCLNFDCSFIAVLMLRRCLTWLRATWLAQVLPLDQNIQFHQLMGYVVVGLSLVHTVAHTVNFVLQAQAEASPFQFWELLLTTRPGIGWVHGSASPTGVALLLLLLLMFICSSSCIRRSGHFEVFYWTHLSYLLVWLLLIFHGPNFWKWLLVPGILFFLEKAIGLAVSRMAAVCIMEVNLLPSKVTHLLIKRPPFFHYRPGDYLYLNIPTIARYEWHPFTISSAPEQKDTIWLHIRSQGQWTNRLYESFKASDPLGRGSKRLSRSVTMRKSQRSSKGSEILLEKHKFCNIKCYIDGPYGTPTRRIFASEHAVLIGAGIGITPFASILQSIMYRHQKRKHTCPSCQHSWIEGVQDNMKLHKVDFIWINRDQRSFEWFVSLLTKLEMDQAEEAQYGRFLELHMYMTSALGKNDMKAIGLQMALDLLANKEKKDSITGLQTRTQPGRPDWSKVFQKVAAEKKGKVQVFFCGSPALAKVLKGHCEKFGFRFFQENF

In the case of `CC(C)CON=C1C[C@@H](O)[C@@H](O)[C@@H]2[C@@H]3C(=O)N(c4cccc(Oc5ccccc5)c4)C(=O)[C@@H]3CC[C@H]12`, the composite z-score [1] was 0.738, the z-score [2] was -0.158 (inactive) and the z-score [3] was 0.198 (inactive). The z-score [4] was -0.292 (inactive), the z-score [5] was 0.235 (inactive) and the composite z-score [6] was 0.804. It also gave a composite z-score [7] of -0.102, a composite z-score (Torsin-1A (Homo sapiens) [8]) of -0.243 and a composite z-score (Torsin-1A (Homo sapiens) [9]) of 0.22. The composite z-score [10] was 0.697, the z-score [11] was 0.525 (inactive) and the composite z-score [12] was -0.298. The z-score [13] was -0.436 (inactive), the z-score [14] was 0.0644 (inactive) and the z-score [15] was 0.388 (inactive). For the same molecule, the z-score [16] was 0.158 (inactive), the z-score [17] was -0.157 and the z-score [18] was -0.831 (inactive). For the same molecule, the z-score [19] was 0.11 (inactive) and the z-score [20] was -0.144.
In the case of `C=CCN(CCCCC)C(=O)C(c1cccs1)N(CCOCCO)C(=O)/C=C\C(=O)O` (stereo not given), the composite z-score [1] was -0.845 and -0.857, the z-score [2] was -0.103 (inactive) and -0.0586 (inactive) and the z-score [3] was -1 (inactive) and -1.11 (inactive). For the same molecule, the z-score [4] was -0.0778 (inactive) and -0.35 (inactive), the z-score [5] was 0.941 (inactive) and -0.947 (inactive) and the composite z-score [6] was -0.986 and -1.14. The composite z-score [7] was -0.312 and -0.204, the composite z-score (Torsin-1A (Homo sapiens) [8]) was -2.06 and -2.03 and the composite z-score (Torsin-1A (Homo sapiens) [9]) was -1.74 and -2.07. The composite z-score [10] was -0.556 and -0.586, the z-score [11] was 1.53 (inactive) and 1.77 (inactive) and the composite z-score [12] was -1.26 and -0.239. The z-score [13] was 1.03 (inactive) and 0.0763 (inactive), the z-score [14] was -1.53 (inactive) and -1.1 (inactive) and the z-score [15] was -0.772 (inactive) and -1.06 (inactive). The z-score [16] was -1.88 (inactive) and -1.64 (inactive), the z-score [17] was 1.27 and 0.842 and the z-score [18] was -0.224 (inactive) and 0.208 (inactive). The z-score [19] was -0.617 (inactive) and -0.64 (inactive) and the z-score [20] was -0.366 and 0.183.
In the case of `CCOC(=O)CCN1C(=O)[C@H]2[C@H]3[C@H](O)[C@H](O)CC(=NNC(=O)OCC)[C@@H]3CC[C@H]2C1=O`, the composite z-score [1] was 0.201, the z-score [2] was 0.0243 (inactive) and the z-score [3] was -0.129 (inactive). For the same molecule, the z-score [4] was 0.796 (inactive), the z-score [5] was 0.261 (inactive) and the composite z-score [6] was -0.283. The composite z-score [7] was -0.0791, the composite z-score (Torsin-1A (Homo sapiens) [8]) was 0.274 and the composite z-score (Torsin-1A (Homo sapiens) [9]) was 0.608. The composite z-score [10] was 0.188, the z-score [11] was 0.542 (inactive) and the composite z-score [12] was -0.193. The z-score [13] was -0.48 (inactive), the z-score [14] was 0.189 (inactive) and the z-score [15] was -0.602 (inactive). For the same molecule, the z-score [16] was -0.0634 (inactive), the z-score [17] was -0.494 and the z-score [18] was -0.489 (inactive). For the same molecule, the z-score [19] was 0.916 (inactive) and the z-score [20] was 0.754.
For `CCCCN1CC=CC23O[C@@H]4C=CCCOC(=O)C4[C@H]2C(=O)N(C(C)CO)[C@@H]3C1=O` (stereo not given in full), the composite z-score [1] was -0.296 and 0.339, the z-score [2] was 0.161 (inactive) and -0.214 (inactive) and the z-score [3] was 0.781 (inactive) and 1.82 (inactive). For the same molecule, the z-score [4] was -0.216 (inactive) and -0.204 (inactive), the z-score [5] was 0.405 (inactive) and -0.764 (inactive) and the composite z-score [6] was -1.23 and -0.178. For the same molecule, the composite z-score [7] was -0.143 and 0.201, the composite z-score (Torsin-1A (Homo sapiens) [8]) was 0.234 and -0.131 and the composite z-score (Torsin-1A (Homo sapiens) [9]) was 0.234 and 0.148. The composite z-score [10] was 0.173 and 0.798, the z-score [11] was -0.462 (inactive) and -0.0672 (inactive) and the composite z-score [12] was -0.007 and 0.0181. For the same molecule, the z-score [13] was 1.77 (inactive) and 0.636 (inactive), the z-score [14] was 0.446 (inactive) and 1.06 (inactive) and the z-score [15] was 0.874 (inactive) and 1.09 (inactive). For the same molecule, the z-score [16] was 0.234 (inactive) and 0.601 (inactive), the z-score [17] was 1.48 and 1.2 and the z-score [18] was 1.49 (inactive) and 1.3 (inactive). For the same molecule, the z-score [19] was 0.784 (inactive) and 0.359 (inactive) and the z-score [20] was 2.31 and 2.
With `C[C@@H]1CC[C@H]2C(=O)NC[C@@H](O)CN2[C@H]1c1ccc(Br)cc1` the composite z-score [1] was -0.0755 and 0.0111, the z-score [2] was 0.3 (inactive) and 0.139 (inactive) and the z-score [3] was 0.721 (inactive) and 0.543 (inactive). The z-score [4] was 0.649 (inactive) and 0.108 (inactive), the z-score [5] was 0.797 (inactive) and 0.187 (inactive) and the composite z-score [6] was -0.161 and -0.289. For the same molecule, the composite z-score [7] was -0.0762 and -0.128, the composite z-score (Torsin-1A (Homo sapiens) [8]) was 0.0335 and 0.266 and the composite z-score (Torsin-1A (Homo sapiens) [9]) was 0.0464 and -0.352. The composite z-score [10] was 0.264 and -0.0212, the z-score [11] was -1.08 (inactive) and -0.445 (inactive) and the composite z-score [12] was -0.426 and -0.017. For the same molecule, the z-score [13] was 0.211 (inactive) and -0.0955 (inactive), the z-score [14] was -0.0378 (inactive) and 0.0974 (inactive) and the z-score [15] was -0.114 (inactive) and -0.125 (inactive). The z-score [16] was -0.218 (inactive) and 0.0277 (inactive), the z-score [17] was 0.53 and -0.753 and the z-score [18] was -0.807 (inactive) and 0.12 (inactive). The z-score [19] was 0.283 (inactive) and 0.229 (inactive) and the z-score [20] was 0.646 and 0.135.
In the case of `COC(=O)C1=C(C)N(Cc2ccccc2)C2=C3C(=O)N(c4ccccc4)C(=O)[C@@H]3[C@@](O)(C(=O)OC)C(=O)N2[C@@H]1c1ccccc1`, the composite z-score [1] was 0.297 and 0.678, the z-score [2] was -0.146 (inactive) and -1.82 (inactive) and the z-score [3] was 0.9 (inactive). For the same molecule, the z-score [4] was 2.72 (inactive) and -0.615 (inactive), the z-score [5] was -0.718 (inactive) and -0.78 (inactive) and the composite z-score [6] was 0.117 and 0.12. The composite z-score [7] was -0.024 and -0.0313, the composite z-score (Torsin-1A (Homo sapiens) [8]) was 0.801 and 0.365 and the composite z-score (Torsin-1A (Homo sapiens) [9]) was 0.516 and 0.533. For the same molecule, the composite z-score [10] was 0.574 and 0.726, the z-score [11] was 0.417 (inactive) and 0.339 (inactive) and the composite z-score [12] was 0.0752 and -0.0984. The z-score [13] was 0.518 (inactive) and 0.516 (inactive), the z-score [14] was 0.372 (inactive) and -0.427 (inactive) and the z-score [15] was 0.509 (inactive) and 0.736 (inactive). For the same molecule, the z-score [16] was 0.54 (inactive) and -0.962 (inactive), the z-score [17] was -0.528 and 1.43 and the z-score [18] was -0.0787 (inactive) and 0.333 (inactive). For the same molecule, the z-score [19] was -0.0918 (inactive) and 0.833 (inactive) and the z-score [20] was -0.244 and 0.251.
